Reference: PubChem BioAssay (EPA / NIEHS)
Active and inactive are the calls of the source. The calls were made as follows: active = hit-call score of the fitted dose curve at least 0.9, where 1 is the maximum; inactive = score below 0.9.

How the values were obtained:
Conditions in all cases: mRNA level, 48 h; actives raise or lower the signal
[1] = read-out: Lipase C (LIPC), LIPC (gene 3990); assay: LTEA_HepaRG_LIPC: Life Technologies and Expression Analysis (LTEA) Assay for Lipase C (LIPC) using HepaRG (AID 2283514)
Outline: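 In this multiplexed gene-expression screen, human HepaRG cultures received test chemicals for 48 h across eight concentrations with 100 uM highest, in duplicate. Values reflect LIPC mRNA induction or suppression versus DMSO vehicle, from normalized qRT-PCR.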

[2] = read-out: Lipoprotein lipase (LPL), LPL (gene 4023); assay: LTEA_HepaRG_LPL: Life Technologies and Expression Analysis (LTEA) Assay for Lipoprotein lipase (LPL) using HepaRG (AID 2283515)
Outline: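 Concentration-response testing used half-log steps from 100 uM in 0.5% DMSO on human HepaRG cells, 48 h, duplicate wells. Phenobarbital 1 mM served as induction control; LPL mRNA was normalized to ACTB, GAPDH, POLR2A.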

[3] = read-out: MicroRNA 122 (MIR122), gene 406906; assay: LTEA_HepaRG_MIR122: Life Technologies and Expression Analysis (LTEA) Assay for MicroRNA 122 (MIR122) using HepaRG (AID 2283516); also: the transcript read is the microRNA miR-122
Outline: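 Expression measured by microfluidic qRT-PCR with three housekeeping genes for normalisation, after 48 h treatment of HepaRG cultures. Eight concentrations (top 100 uM, half-log steps, 0.5% DMSO vehicle) in duplicate; gain or loss fitted relative to vehicle.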

[4] = read-out: matrix metalloproteinase-10 (MMP10), MMP10 (gene 4319); assay: LTEA_HepaRG_MMP10: Life Technologies and Expression Analysis (LTEA) Assay for matrix metalloproteinase-10 (MMP10) using HepaRG (AID 2283517)
Outline: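 In differentiated HepaRG cultures kept in 0.5% DMSO, test chemicals act for 48 h over an eight-point range with a top dose of 100 uM. Expression is then quantified by TaqMan RT-PCR against ACTB, GAPDH and POLR2A.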

MYC, MYC (gene 4609) = assay: LTEA_HepaRG_MYC: Life Technologies and Expression Analysis (LTEA) Assay for MYC using HepaRG (AID 2283518)
Outline: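 Expression changes were scored by TaqMan qRT-PCR with ACTB, GAPDH and POLR2A normalization. Cultures in serum-free induction medium received duplicate 8-point concentration series, highest 100 uM, for 48 h; DMSO (0.5%) served as baseline.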

[5] = read-out: matrix metalloproteinase-3 (MMP3), MMP3 (gene 4314); assay: LTEA_HepaRG_MMP3: Life Technologies and Expression Analysis (LTEA) Assay for matrix metalloproteinase-3 (MMP3) using HepaRG (AID 2283519)
Outline: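 Human liver HepaRG cultures received chemicals (top concentration 100 uM, 0.5% DMSO) for 48 h in duplicate. MMP3 mRNA induction or loss was then assessed via TaqMan qRT-PCR with housekeeping-gene normalisation.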

[6] = read-out: Paternally Expressed 10 (PEG10), PEG10 (gene 23089); assay: LTEA_HepaRG_PEG10: Life Technologies and Expression Analysis (LTEA) Assay for Paternally Expressed 10 (PEG10) using HepaRG (AID 2283520);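 as to AC50: differentiated HepaRG human liver cells in serum-free induction medium with 0.5% DMSO; PEG10 transcript by qRT-PCR normalised to ACTB GAPDH and POLR2A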
Outline: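 PEG10 transcript measured by Fluidigm qRT-PCR, normalized to three housekeeping genes, in HepaRG cells treated 48 h (highest 100 uM, half-log steps, 0.5% DMSO vehicle). Cells plated 48 h before switching to serum-free induction medium.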

[7] = read-out: Protein phosphatase 2A (PPP2R4), PTPA (gene 5524); assay: LTEA_HepaRG_PPP2R4: Life Technologies and Expression Analysis (LTEA) Assay for Protein phosphatase 2A (PPP2R4) using HepaRG (AID 2283522)
Outline: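 Expression was quantified by Fluidigm qRT-PCR normalised to three housekeeping genes after 48 h treatment. Human HepaRG cells received an 8-point series from 100 µM downward by half-logs, in duplicate with 0.5% DMSO vehicle and 1 mM phenobarbital as induction control.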

[8] = read-out: Phosphatase and tensin (PTEN), PTEN (gene 5728); assay: LTEA_HepaRG_PTEN: Life Technologies and Expression Analysis (LTEA) Assay for Phosphatase and tensin (PTEN) using HepaRG (AID 2283523)
Outline: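 Expression of PTEN is quantified in the human liver line HepaRG following two days of dosing (top concentration 100 uM, half-log dilutions, 0.5% DMSO). Values derive from bidirectional curve fitting relative to DMSO controls.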

[9] = read-out: solute carrier (SLC22A1), SLC22A1 (gene 6580); assay: LTEA_HepaRG_SLC22A1: Life Technologies and Expression Analysis (LTEA) Assay for solute carrier (SLC22A1) using HepaRG (AID 2283524);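 as to AC50: differentiated human HepaRG liver cells in serum-free induction medium; TaqMan qRT-PCR normalized to ACTB GAPDH and POLR2A housekeeping genes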
Outline: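 Transcript induction or suppression of SLC22A1 in human HepaRG cultures is scored after 48 h chemical treatment, with DMSO (0.5%) as baseline for bidirectional fitting. Concentrations span eight half-log points topping at 100 uM.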

[10] = read-out: Pyruvate Dehydrogenase Kinase 4 (PDK4), PDK4 (gene 5166); assay: LTEA_HepaRG_PDK4: Life Technologies and Expression Analysis (LTEA) Assay for Pyruvate Dehydrogenase Kinase 4 (PDK4) using HepaRG (AID 2283525)
Outline: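 Eight-point, half-log concentration series (max 100 uM, 0.5% DMSO) applied to differentiated HepaRG cells for 48 h in duplicate. Endpoint: PDK4 mRNA induction or repression by qRT-PCR against DMSO baseline.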

[11] = read-out: NAD(P)H dehydrogenase [quinone] 1 (NQO1), NQO1 (gene 1728); assay: LTEA_HepaRG_NQO1: Life Technologies and Expression Analysis (LTEA) Assay for NAD(P)H dehydrogenase [quinone] 1 (NQO1) using HepaRG (AID 2283526)
Outline: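 NQO1 transcript induction or loss measured by TaqMan qRT-PCR, referenced to three housekeeping genes and fitted bidirectionally against 0.5% DMSO. HepaRG cultures exposed 48 h, duplicate, eight-point half-log series, top 100 uM.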

[12] = read-out: Nuclear factor erythroid 2-related factor 2 (Homo sapiens) (UniProt Q16236); assay: LTEA_HepaRG_NFE2L2: Life Technologies and Expression Analysis (LTEA) Assay for Nuclear factor erythroid 2-related factor 2 (NFE2L2) Transcription Factor using HepaRG (AID 2283527)
Outline: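 Human liver HepaRG line treated in duplicate for 48 h with an eight-point series topping at 100 uM. Gene expression of NFE2L2 by qRT-PCR, bidirectionally fitted against the vehicle control.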

[13] = read-out: succinate dehydrogenase complex iron sulfur subunit B (SDHB), SDHB (gene 6390); assay: LTEA_HepaRG_SDHB: Life Technologies and Expression Analysis (LTEA) Assay for succinate dehydrogenase complex iron sulfur subunit B (SDHB) using HepaRG (AID 2283528)
Outline: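 Readout is SDHB transcript level by qRT-PCR, normalised to three housekeeping genes and fitted bidirectionally against 0.5% DMSO vehicle. Human HepaRG cells were treated for 48 h at up to 100 uM.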

[14] = read-out: Signal transducer and activator of transcription 3 (Homo sapiens) (UniProt P40763); assay: LTEA_HepaRG_STAT3: Life Technologies and Expression Analysis (LTEA) Assay for Signal transducer and activator of transcription (STAT3) using HepaRG (AID 2283529)
Outline: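 In this transcriptional endpoint, HepaRG cultures receive test chemicals at up to 100 uM for 48 h, tested in duplicate. STAT3 mRNA is normalized to ACTB, GAPDH and POLR2A.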

[15] = read-out: solute carrier (SLCO1B1), SLCO1B1 (gene 10599); assay: LTEA_HepaRG_SLCO1B1: Life Technologies and Expression Analysis (LTEA) Assay for solute carrier (SLCO1B1) using HepaRG (AID 2283530)
Outline: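 Human HepaRG cultures treated for 48 h with an eight-concentration half-log series topping at 100 uM; SLCO1B1 measured by qRT-PCR and fitted bidirectionally relative to DMSO.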

[16] = read-out: sulfotransferase 2A1 (SULT2A1), SULT2A1 (gene 6822); assay: LTEA_HepaRG_SULT2A1: Life Technologies and Expression Analysis (LTEA) Assay for sulfotransferase 2A1 (SULT2A1) using HepaRG (AID 2283531)
Outline: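 Gene-expression endpoint in a human liver cell line: SULT2A1 mRNA change after 48 h chemical treatment, curves fitted in both directions relative to 0.5% DMSO vehicle. Concentrations spanned eight half-log steps from 100 uM.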

[17] = read-out: Transforming Growth Factor (TGFB1), TGFB1 (gene 7040); assay: LTEA_HepaRG_TGFB1: Life Technologies and Expression Analysis (LTEA) Assay for Transforming Growth Factor (TGFB1) Transporter using HepaRG (AID 2283533)
Outline: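 Eight-point concentration-response (max 100 uM, half-log) in HepaRG under serum-free induction conditions, 48 h. TGFB1 mRNA by qRT-PCR, housekeeping-normalized.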

[18] = read-out: Transforming Growth Factor (TGFA), TGFA (gene 7039); assay: LTEA_HepaRG_TGFA: Life Technologies and Expression Analysis (LTEA) Assay for Transforming Growth Factor (TGFA) using HepaRG (AID 2283532)
Outline: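 Gene expression of TGFA was quantified by qRT-PCR after human HepaRG cells were treated for 48 h with test chemicals (eight concentrations, highest 100 uM, 0.5% DMSO). Activity in either direction was fitted relative to DMSO.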

[19] = read-out: Nuclear factor NF-kappa-B p105 subunit (Homo sapiens) (UniProt P19838); assay: LTEA_HepaRG_NFKB1: Life Technologies and Expression Analysis (LTEA) Assay for Nuclear Factor Kappa B Subunit 1 (NFKB1) using HepaRG (AID 2283521);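 also: differentiated human HepaRG liver cells in serum-free induction medium; TaqMan qRT-PCR transcript normalised to ACTB GAPDH and POLR2A housekeeping genes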
Outline: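 HepaRG, 48 h exposure; 8-pt half-log series from 100 uM in 0.5% DMSO; duplicates. Readout: NFKB1 mRNA by qRT-PCR (Fluidigm arrays), housekeeping-normalized. Gain/loss fit vs DMSO baseline.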

Measured: AC50

Signal transducer and activator of transcription 3 (Homo sapiens), sequence (P40763 whole entry, looked up): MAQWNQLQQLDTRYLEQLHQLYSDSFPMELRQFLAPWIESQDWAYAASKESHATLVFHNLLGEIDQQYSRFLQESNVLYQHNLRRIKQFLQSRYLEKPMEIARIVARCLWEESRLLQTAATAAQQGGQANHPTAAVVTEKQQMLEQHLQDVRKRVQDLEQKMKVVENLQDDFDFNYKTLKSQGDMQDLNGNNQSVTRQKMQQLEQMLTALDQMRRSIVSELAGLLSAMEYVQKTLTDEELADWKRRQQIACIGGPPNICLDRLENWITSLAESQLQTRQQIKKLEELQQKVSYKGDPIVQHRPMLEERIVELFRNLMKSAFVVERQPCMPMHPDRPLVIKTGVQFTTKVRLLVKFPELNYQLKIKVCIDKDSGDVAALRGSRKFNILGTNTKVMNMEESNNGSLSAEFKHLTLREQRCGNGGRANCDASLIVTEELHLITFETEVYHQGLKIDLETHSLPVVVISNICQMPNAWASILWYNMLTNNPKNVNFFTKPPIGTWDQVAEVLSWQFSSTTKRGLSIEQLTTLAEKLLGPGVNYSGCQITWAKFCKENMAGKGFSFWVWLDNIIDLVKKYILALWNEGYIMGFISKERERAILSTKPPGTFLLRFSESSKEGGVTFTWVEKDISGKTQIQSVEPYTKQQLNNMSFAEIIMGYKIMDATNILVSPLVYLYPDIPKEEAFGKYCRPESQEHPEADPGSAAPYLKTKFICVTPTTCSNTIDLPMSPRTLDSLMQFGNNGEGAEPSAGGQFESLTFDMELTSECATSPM
Nuclear factor NF-kappa-B p105 subunit (Homo sapiens), sequence (P19838 whole entry, looked up): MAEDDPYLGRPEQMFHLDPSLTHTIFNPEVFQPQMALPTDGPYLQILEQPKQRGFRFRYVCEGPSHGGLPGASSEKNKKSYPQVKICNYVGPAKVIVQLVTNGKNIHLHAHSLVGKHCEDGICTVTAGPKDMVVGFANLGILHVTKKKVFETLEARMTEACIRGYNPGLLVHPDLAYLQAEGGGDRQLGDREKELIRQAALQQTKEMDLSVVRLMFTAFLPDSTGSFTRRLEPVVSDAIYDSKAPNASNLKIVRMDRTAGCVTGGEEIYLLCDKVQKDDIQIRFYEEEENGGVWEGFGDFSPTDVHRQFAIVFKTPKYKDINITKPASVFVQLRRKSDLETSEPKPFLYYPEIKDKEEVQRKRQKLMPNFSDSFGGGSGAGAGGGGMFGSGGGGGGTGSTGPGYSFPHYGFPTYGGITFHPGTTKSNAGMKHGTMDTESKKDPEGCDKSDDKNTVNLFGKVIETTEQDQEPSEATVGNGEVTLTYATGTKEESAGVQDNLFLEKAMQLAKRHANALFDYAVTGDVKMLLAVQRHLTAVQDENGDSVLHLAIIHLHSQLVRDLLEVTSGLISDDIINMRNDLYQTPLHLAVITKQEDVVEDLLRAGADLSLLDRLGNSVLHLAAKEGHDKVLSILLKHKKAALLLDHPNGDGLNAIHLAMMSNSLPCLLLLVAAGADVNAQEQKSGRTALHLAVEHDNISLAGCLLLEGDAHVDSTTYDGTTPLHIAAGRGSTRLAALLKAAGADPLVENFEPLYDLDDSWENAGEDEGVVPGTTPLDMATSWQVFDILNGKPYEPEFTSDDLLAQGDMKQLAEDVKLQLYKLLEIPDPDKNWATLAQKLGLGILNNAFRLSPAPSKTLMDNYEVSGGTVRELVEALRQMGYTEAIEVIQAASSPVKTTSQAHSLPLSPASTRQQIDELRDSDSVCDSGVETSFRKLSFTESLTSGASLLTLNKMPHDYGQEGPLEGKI
Nuclear factor erythroid 2-related factor 2 (Homo sapiens), sequence (Q16236 whole entry, looked up): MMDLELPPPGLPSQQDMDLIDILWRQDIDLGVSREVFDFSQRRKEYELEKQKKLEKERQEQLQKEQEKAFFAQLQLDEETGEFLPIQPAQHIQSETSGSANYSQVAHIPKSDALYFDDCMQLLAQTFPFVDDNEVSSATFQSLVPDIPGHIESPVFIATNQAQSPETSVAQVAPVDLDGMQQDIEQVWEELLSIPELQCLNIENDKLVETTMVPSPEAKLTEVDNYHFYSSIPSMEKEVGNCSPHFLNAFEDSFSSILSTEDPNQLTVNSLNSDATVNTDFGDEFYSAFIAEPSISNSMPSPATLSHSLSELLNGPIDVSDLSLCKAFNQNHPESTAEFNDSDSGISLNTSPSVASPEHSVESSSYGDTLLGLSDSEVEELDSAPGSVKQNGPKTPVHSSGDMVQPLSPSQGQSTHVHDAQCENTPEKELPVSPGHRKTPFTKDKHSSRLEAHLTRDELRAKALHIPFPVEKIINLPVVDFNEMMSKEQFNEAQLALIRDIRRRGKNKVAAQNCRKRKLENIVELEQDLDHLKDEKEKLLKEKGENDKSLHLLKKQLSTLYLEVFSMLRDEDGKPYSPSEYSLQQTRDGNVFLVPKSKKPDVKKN

Cc1ccn2nc(S(=O)(=O)Nc3c(F)cccc3F)nc2n1
not listed: [18] | [19]
inactive: all other assays above

COP(=O)(NC(C)=O)SC (centres undefined)
not listed: [10] | [19]
inactive: all other assays above

COP(=O)(OC)SCn1c(=O)oc2cc(Cl)cnc21
active: [1] 79.1 µM | [6] 62.4 µM | [9] 50 µM
not listed: [10] | [18]
inactive: all other assays above

CC1=NNC(=O)N(/N=C/c2cccnc2)C1
not listed: [10]
inactive: all other assays above

CNc1cnn(-c2cccc(C(F)(F)F)c2)c(=O)c1Cl
active: MYC, MYC (gene 4609) 19.6 µM | [6] 32 µM | [9] 50 µM | [12] 9.92 µM
not listed: [1]
inactive: all other assays above

CON=C(C(=O)OC)c1ccccc1CON=C(C)c1cccc(C(F)(F)F)c1
active: [9] 50 µM
not listed: [10] | [18]
inactive: all other assays above

CCC(=O)Nc1ccc(Cl)c(Cl)c1
active: MYC, MYC (gene 4609) 50 µM | [6] 65 µM | [9] 50 µM | [12] 32.2 µM
not listed: [19]
inactive: all other assays above
